Screening results deposited in PubChem BioAssay by National Center for Advancing Translational Sciences (NCATS).
KB-V1 MDR tox = KB-V1 MDR subline cytotoxicity; KB-V1 MDR cells viability, CellTiter-Glo, 72 h; Potency, µM (highest dose often 46.1 µM), hits mostly cytotoxic; hit rate 3.4% among 400,000; note: nearly all actives have a fitted effect of over 60% in size
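qHTS viability screen in drug-selected KB-V1 MDR cells: 72 h compound treatment at 37 degrees C, ATP luminescence end point.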
MCF10A rereplic = DNA re-replication induction in MCF 10a cells; hit rate 2.9% among 350,000; MCF 10A DNA re-replication, Hoechst nuclear intensity, 48 h; Potency, µM (top dose mostly 46.1 µM), usual class: activators; note: nearly all actives have a fitted effect of over 50% in size
TSG101-PTAP inh = blocks PTAP/TSG101 interaction to inhibit HIV-1 budding; Potency, µM (titrated, usually from 115 µM), actives largely listed as inhibitors; Q99816; 340,000 tested, under 10 active; Fluorescence polarization, FITC-PTAP peptide / Tsg101 binding; active = well fitted inhibition curve with a large enough effect in the main read-out, with a control signal flat, not every such curve was filed as active; inconclusive = small, poorly fitted or top-dose-only effect, or effect the other way, or a change in a side signal; inactive = no such curve, though single readings can be large or run the other way
Target sequence (Q99816 whole entry, looked up): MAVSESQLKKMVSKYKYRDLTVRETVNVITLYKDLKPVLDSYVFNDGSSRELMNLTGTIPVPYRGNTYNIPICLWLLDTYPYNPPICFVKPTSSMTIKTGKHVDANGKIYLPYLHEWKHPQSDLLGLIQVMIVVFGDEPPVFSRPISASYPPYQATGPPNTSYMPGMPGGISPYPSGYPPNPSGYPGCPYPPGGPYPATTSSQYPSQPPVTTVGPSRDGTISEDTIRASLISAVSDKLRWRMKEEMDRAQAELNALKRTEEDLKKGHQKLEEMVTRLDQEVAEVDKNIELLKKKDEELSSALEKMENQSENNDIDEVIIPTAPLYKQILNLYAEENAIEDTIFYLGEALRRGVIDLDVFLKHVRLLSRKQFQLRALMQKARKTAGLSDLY
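Fluorescence polarization binding of Tsg101 binding domain (10 uM final) to FITC-labeled PTAP peptide (50 nM final) in HEPES pH 7.5 buffer with NaCl, Tween 20, EDTA, TCEP. Compounds added before peptide; binding 20 min at RT.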
KB-3-1 tox = kills parental KB-3-1 adenocarcinoma cells | AID 1347075 | KB-3-1 viability, CellTiter-Glo ATP luminescence, 72 h | hit rate 1.4% among 400,000 | Potency, µM (top dose mostly 46.1 µM), most hits filed as cytotoxic; note: nearly all actives have a fitted effect of over 60% in size
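Cytotoxicity in the drug-sensitive parental line KB-3-1 was scored as loss of CellTiter-Glo luminescence following 72 h incubation with compound. Values come from curve fitting of normalized concentration-response data.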
SW480 rerep = DNA re-replication induction in SW480 cells | Potency, µM (top dose mostly 46.1 µM), hits mostly activators | hit rate 1.8% among 340,000 | AID 624297 | SW480 DNA re-replication, Hoechst DNA content imaging, 48 h; note: nearly all actives have a fitted effect of over 55% in size
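SW480 cells exposed to compounds for 48 hr at 37 C, 5% CO2, then Hoechst-stained 40 min. Nuclear DNA content imaged by fluorescence scanning (405 nm excitation, 500-530 nm emission); re-replication scored as increased high-intensity nuclei.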
RGS4 inhibitor = human RGS4 inhibition; P49798; Transcreener GDP fluorescence polarization, RGS4-accelerated GTP hydrolysis; Potency, µM (titrated, usually from 114 µM), usual class: inhibitors; hit rate 0.039% among 390,000; note: nearly all actives have a fitted effect of over 75% in size
Target sequence (P49798 whole entry, looked up): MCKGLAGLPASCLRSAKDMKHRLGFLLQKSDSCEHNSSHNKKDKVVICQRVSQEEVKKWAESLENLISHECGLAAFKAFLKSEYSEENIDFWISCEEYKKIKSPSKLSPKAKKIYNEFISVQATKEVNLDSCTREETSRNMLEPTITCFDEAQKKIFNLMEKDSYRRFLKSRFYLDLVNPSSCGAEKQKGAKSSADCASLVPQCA
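MLSMR compounds (23 nl, pin-transferred) preincubated 10 min at room temperature with a 500nM (2x) first reagent, then RGS4 at 900nM (2x) plus Transcreener GDP mix added; fluorescence polarization (620/688 nm) read before and after 90 min at 30 °C.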
Numbers stand for hits; 0 = inactive; ? = inconclusive; - = not tested or not shown. Most compounds without a hit are left out; they make up all but 6.6% or so of the library. Unless noted, calls come from the whole dose curve; as a rule, active = well fitted curve in the direction sought with a large enough effect; inconclusive = small, poorly fitted or top-dose-only effect, or another doubt; inactive = no such curve, though single readings can be large; an effect the other way counts as inactive or inconclusive.

SMILES | KB-V1 MDR tox | MCF10A rereplic | TSG101-PTAP inh | KB-3-1 tox | SW480 rerep | RGS4 inhibitor
CCC(C)n1c(NC(=O)c2ccccc2)c(C#N)c2nc3ccccc3nc21 (stereo not given) | ? | 1.3µM | 0 | ? | 5.2µM | ?
COc1ccc(S(=O)(=O)NCc2ccccn2)cc1Br | 0 | 0 | 0 | 0 | 0 | 0
CN1c2ccccc2C(C)(C)C12CC(c1ccc(S(=O)(=O)N3CCCCC3)cc1)=NO2 (stereo not given) | ? | 0 | 0 | 0 | 0 | 0
OCCC1CN(Cc2nc(-c3ccccc3)cs2)CCN1Cc1ccc(F)cc1 (stereo not given) | 9.2µM | ? | 0 | ? | 0 | 0
COc1ccccc1CNCC(O)(c1ccc(Cl)cc1)c1ccc(Cl)cc1 | ? | ? | 0 | 0 | 15µM | 0
CCN1CCN(Cc2c(O)ccc3c2O/C(=C\C=C\c2ccccc2)C3=O)CC1 | ? | ? | 0 | 16µM | ? | 0
Cc1onc(-c2ccccc2Cl)c1C(=O)Nc1sc2c(c1C(N)=O)CCC(C)C2 (stereo not given) | 23.1µM | 0 | 0 | ? | ? | 0
Nc1c(C(=O)c2ccc(Cl)cc2)sc2nsc(SCCN3CCOCC3)c12 | 0 | ? | ? | 0 | ? | 0
Cc1cc(C)n(-c2ccc(C(=O)Nc3ccc(C)c(S(=O)(=O)N(C)C)c3)cc2)n1 | ? | 0 | 0 | 0 | 0 | 0
Cn1nc(C(=O)Nc2cc(F)ccc2F)c2c1-c1ccccc1SC2 | - | - | - | - | - | 0
CCc1nc(C)cn1S(=O)(=O)c1cc(Br)ccc1OC | 16.4µM | 0 | 0 | 0 | 0 | 0
CCOc1ccc(/C=C2/Sc3ccc(C(=O)N4CCOCC4)cc3N(C)C2=O)cc1OC | ? | ? | 0 | 0 | ? | 0
O=c1[nH]c2ccccc2c2oc(CCl)nc12 | ? | 21µM | 0 | 0 | 0 | ?
CCn1c(=O)c2cc(C(=O)N(C)c3cc(C)ccc3C)sc2c2ccccc21 | 0 | - | - | 0 | - | 0
O=S1(=O)c2ccccc2N(Cc2cccc(F)c2)c2ccccc21 | 0 | - | - | 0 | - | 0
Cc1ccc(NC(NC(=O)Cc2ccccc2)C(Cl)(Cl)Cl)cc1 (stereo not given) | 15µM | 0 | 0 | ? | 0 | 0
O=C(c1csc2c1CCCC2)N1CCN(c2ncccn2)CC1 | 16µM | 0 | 0 | 0 | 0 | 0
O=C(O)c1ccc(CN2C(=O)c3ccc(C(=O)O)cc3C2=O)cc1 | 0 | 0 | 0 | 0 | 0 | 0
Cc1c(C(=O)NCc2cccnc2)oc2ccc(S(=O)(=O)N3CCCCC3)cc12 | ? | 0 | 0 | ? | 0 | 0
O=C(CNC1CCCC1)Nc1ccc(N2CCCCCC2)cc1 | ? | ? | 0 | 0 | 0 | 0
CC(=O)c1c(C)[nH]c(C(=O)OCC(=O)Nc2cc(S(=O)(=O)N3CCCC3)ccc2Cl)c1C | 13µM | 0 | 0 | ? | 0 | 0
O=C(Nc1ccc2nc(SCC(=O)N3CCCc4ccccc43)sc2c1)c1ccccc1 | - | - | - | - | - | 0
COc1ccc(C(CC(=O)NCc2ccccc2Cl)N2Cc3ccccc3C2=O)cc1OC (stereo not given) | 0 | - | - | 0 | - | 0
Cc1ccc2[nH]c(C(=O)O)c(-c3ccccc3)c2c1 | 0 | 0 | 0 | 0 | 0 | 0
O=C1CC(c2cccc([N+](=O)[O-])c2)c2ccc3ccccc3c2N1 (stereo not given) | 13µM | 0 | 0 | 0 | 0 | 0
SMILES | KB-V1 MDR tox | MCF10A rereplic | TSG101-PTAP inh | KB-3-1 tox | SW480 rerep | RGS4 inhibitor
Cc1ccccc1NC(=O)CSc1nc2cc3c(cc2cc1C)CCC3 | 0 | ? | 0 | ? | 6.5µM | 0
O=C(/C=C/c1ccco1)NC(=S)Nc1ccccc1 | 0 | 0 | 0 | 0 | 0 | 0
CCc1ccccc1Nc1nn2c(=O)c3ccc(C(=O)NCCc4ccccc4)cc3nc2s1 | 0 | - | - | 0 | - | 0
CN(C)S(=O)(=O)Oc1ccsc1C(=O)Nc1cccc(Cl)c1Cl | 21µM | 0 | 0 | ? | 0 | 0
O=C(CSc1nc2ccccc2c(=O)[nH]1)c1ccc(O)cc1O | 0 | 0 | 0 | 0 | 0 | 0
CCOc1ccccc1NC(=O)c1cc(-c2ccccn2)nc2ccccc12 | ? | ? | 0 | 18µM | ? | 0
Cc1ccc(-n2ncc(C(=O)NCCCN3CCCCC3)c2C2CCN(C(=O)OC(C)(C)C)CC2)cc1 | 0 | - | - | 0 | - | 0
Cc1c(C(=O)N(C)Cc2ccccc2)oc2ccc(S(=O)(=O)N3CCCC3)cc12 | 0 | 0 | 0 | 0 | 0 | 0
CN(C)S(=O)(=O)c1cccc(-c2cn3cc(Cl)ccc3n2)c1 | 16.4µM | 0 | 0 | 0 | 0 | 0
Cc1ccc(-n2c(SCC(=O)N/N=C/c3c(C)nn(-c4ccccc4)c3C)nc3ccccc3c2=O)cc1 | 0 | 0 | 0 | 0 | 0 | 0
O=S(=O)(c1ccc(Cl)cc1)N1CCN=C1SCc1cccc(Cl)c1 | 20.6µM | 0 | 0 | 0 | 0 | 0
CC1=C(C(=O)Nc2ccccc2)C(c2ccc(C)o2)n2c(s/c(=C/c3ccccc3)c2=O)=N1 (stereo not given) | 0 | 15µM | 0 | 0 | 0 | 0
COc1ccc(CCNC(=O)c2c(O)nc3ccccn3c2=O)cc1OC | 7.31µM | - | - | 0 | - | 0
Cc1cc(CNC(=O)Cc2ccccc2)c2ccccc2n1 | ? | 0 | 0 | 0 | 0 | 0
COc1ccc(CC(=O)Nc2nc(C)cs2)cc1S(=O)(=O)N1CCOCC1 | 0 | 0 | 0 | 0 | 0 | 0
O=C(NC1CC(=O)N(c2cccc(F)c2)C1)c1cc2ccccc2o1 (stereo not given) | - | - | - | - | - | 0
CCCN1CNc2c(c(=O)[nH]c(=S)n2CCc2cccc(C)c2)C1 | - | - | - | - | - | 0
Brc1ccc(OCCOCCOc2cccc3cccnc23)cc1 | 18µM | 0 | 0 | 0 | 0 | 0
CC(=O)Nc1ccc(NC(=O)c2ccc(CN3CCc4ccccc4C3)cc2)cc1 | 0 | 0 | 0 | 0 | 0 | 0
Cc1ccc(C)c(C2=NNC(=NCc3ccccc3)SC2)c1 | 0 | 23.1µM | 0 | 0 | ? | 0
Nc1cc(S(=O)(=O)N2CCCCC2)ccc1N1CCCCC1 | 18µM | 0 | 0 | ? | 0 | 0
COc1cc(C(=O)OCC(=O)NC2CCCC2)cc(NC(=O)c2ccco2)c1OC | 4.61µM | 0 | 0 | 0 | 0 | 0
COc1cccc(N(C(=O)CCl)C(C(=O)NCCc2ccccc2)c2cccs2)c1 (stereo not given) | ? | 16µM | 0 | ? | ? | 0
c1ccc(-c2nnc3nc(N4CCCCC4)nc(N4CCCCC4)n23)cc1 | 18µM | 0 | 0 | ? | 0 | 0
Nc1ncnc2c1nc(Cl)n2[C@@H]1O[C@H](CO)[C@@H](O)[C@@H]1O | 0 | - | - | ? | - | 0
COc1ccc(C(=O)c2cn[nH]c2-c2cc(C)ccc2O)cc1 | 0 | 0 | 0 | 0 | 0 | 0
CCOC(=O)c1c(-c2ccccc2)csc1NC(=O)C(C)NCCCN1CCOCC1 (stereo not given) | ? | 0 | 0 | ? | ? | 0
COC(=O)Cc1c(C)c2ccc3c(c2oc1=O)CN(Cc1ccc(Cl)cc1)CO3 | 0 | - | - | 0 | - | 0
